107 variants from the emibetuzumab library of Makowski et al. (2022) can be followed below.

Some of the results follow. The hit rate among all sequences tested is not known here.

The chains are these.
B1: VH:VL chains; a variant is named by its letters at X, in order (parent)
chain 1: QVQLVQSGAEVKKPGASVKVSCKASGYTFTDYXMHWVRQAPGQGLEWMGXVNPNXXXTTYNQKFEGRVTMTTDTSTSTAYMELRSLRSDDTAVYYCARXNXLDXWGQGTTVTVSS
chain 2: DIQMTQSPSSLSASVGDRVTITCSVSSSVSSIYLHWYQQKPGKAPKLLIYSTSNLASGVPSRFSGSGSGTDFTLTISSLQPEDFATYYCQVYSGYPLTFGGGTKVEIK

The assay covers variants of B1. As to the kind of experiment: yeast display scFab, FACS + sequencing. To be noted: with MET. The method, boiled down:
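Heavy-chain CDR mutant scFab yeast surface library, enriched by two magnetic rounds on HGFR-Fc-coated Protein A beads and then by FACS. Cells were labelled with 1 nM HGFR-Fc in PBSB with 1% milk and anti-Myc for 3 h at room temperature, and the top 50% antigen-positive cells were gated. Round-3 sorted and input populations were deep sequenced in two replicates. Antigen binding call: positive if a sequence occurred in both antigen-positive samples, negative if it occurred only in input.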
As to DTTRDDSD, the antigen binding call was “no binding”.

Take VTTKSDWV: the antigen binding call is given as “no binding”.

Consider AGKGGFAY, for which the antigen binding call was “no binding”. On to VEARNDWA chain 1 M81I, for which the antigen binding call is “no binding”. The value for YRRGGAWD was “binds”. On to YRRRGAWD, for which the antigen binding call was “binds”.

As to VETKGDWD, the antigen binding call is on record as “no binding”. In the case of AETKGDWD, the antigen binding call was “binds”.

On to YETKGDWD, for which the antigen binding call is “no binding”. With FRRGGAWD the entry was “binds”; with DTEGGSAS, “no binding”; with DEGGTAVV, “no binding”. On to DGARNAAA, for which the antigen binding call was “no binding”.

In the case of DEGGTAGV, the antigen binding call is listed as “no binding”. With DEGGTDLD the entry was “no binding”; with DATEDDSA, “no binding”; with YTRGADWY, “no binding”. In the case of YTKRGDWD, the antigen binding call is reported as “no binding”. The value for FRRRGDWY was “no binding”. On to YRRRGDWD, for which the antigen binding call is reported as “binds”. With YRRRGDWY the entry was “binds”; with YRGKGSWS, “binds”; with YRGKGAWS, “binds”. In the case of DEEASSWA, the antigen binding call is recorded as “no binding”.

As for DTGTGDVA, the antigen binding call is reported as “no binding”. As to VEAGDDGA, the antigen binding call was “no binding”. Take VKRGDDVA: the antigen binding call was “no binding”. The value for VRATGSVY was “no binding”. With VRRGDSVA the entry was “binds”; with VRRGDFWA, “no binding”. As for VRAGDAGA, the antigen binding call is given as “binds”. For VRARGVVA, the antigen binding call is “no binding”. With VRAGDSVA the entry was “binds”; with VRAGGSVA, “binds”. The value for VRAGDDGA was “no binding”; that for VTAGDDVA was “no binding”. With VEAGDAVA the entry was “no binding”; with VGGRADGF, “no binding”; with SKTKSDGA, “no binding”. DAGGAAGD: the antigen binding call is “no binding”. As for ATTKSAVA, the antigen binding call is “no binding”. VKAGDDVA: the antigen binding call is on record as “no binding”. In the case of FRAEGSVA, the antigen binding call is “binds”. With YKAGDSVA the entry was “binds”.

For VRAEGSVA, the antigen binding call is listed as “binds”.

For the variant VRRASSVA, the antigen binding call was “binds”. In the case of VTRGADAV, the antigen binding call is given as “no binding”. The value for SGAGDYSD was “no binding”; that for VAEKGFGA was “no binding”; that for VEAGDSSA was “no binding”. With VRGTGFGA the entry was “no binding”; with VRAGGFGA, “binds”. With VRAGDSSA the entry was “binds”; with VTGGDSSA, “no binding”. Take VKTGGDVF: the antigen binding call is given as “no binding”. With YRGAGAAA the entry was “binds”; with YRGASAAA, “binds”; with VAGAGAGA, “no binding”. With YRGAGYAA the entry was “no binding”. Take YRGAGAGA: the antigen binding call is given as “binds”. As to AGGGNDVV, the antigen binding call was “no binding”. With FKRRSSGD the entry was “binds”.

In the case of FKKGSSLD, the antigen binding call was “binds”. The value for FKARDSGD was “no binding”. As for FKRRSFGS, the antigen binding call is “no binding”.

In the case of FKKGSSGV, the antigen binding call is “binds”.

For FEERNSLD, the antigen binding call is listed as “no binding”.

FKRGSSLD: the antigen binding call is listed as “binds”. The value for FKEGNSLD was “no binding”; that for SEGADAGD was “no binding”; that for SEGGDAWV was “no binding”. On to FKKGSSGD, for which the antigen binding call is listed as “binds”.

As for FKKGSSWD, the antigen binding call is on record as “binds”.

With FKKGSVGD, the antigen binding call is recorded as “no binding”.

Regarding FKKEGYGD, the antigen binding call is recorded as “no binding”. In the case of VGGGNDLA chain 1 R87K, the antigen binding call is given as “no binding”.

FRAGSAWS: the antigen binding call is listed as “binds”. With FRAGGAWS the entry was “binds”; with DAAKNDAV, “no binding”. With DGGKNDGV the entry was “no binding”. For the variant VEGGADVF, the antigen binding call is “no binding”. Turning to DTGGGDLA, the antigen binding call was “no binding”. Take YRRGSSVS: the antigen binding call is on record as “binds”.

In the case of VEEEGSVS, the antigen binding call is “no binding”.

In the case of YRRGGSVS, the antigen binding call was “binds”. As for YARAGSVS, the antigen binding call is on record as “no binding”. With VRRGSSVS the entry was “binds”; with YKRGSSVS, “binds”; with DTGTGDGV, “no binding”. For YRRGGAVS, the antigen binding call is on record as “binds”.

Regarding DTKAAAVV, the antigen binding call is on record as “no binding”.

Turning to DRAGDYLY, the antigen binding call is given as “no binding”. Take SRAGDYLV: the antigen binding call is listed as “no binding”. Turning to ARAGDYLV, the antigen binding call is given as “no binding”. For DRRGDSLV, the antigen binding call was “no binding”. DRAGDDWV: the antigen binding call is listed as “no binding”.

For the variant DRAGDYLV, the antigen binding call is reported as “binds”. Take DRAGDSLV: the antigen binding call was “binds”.

Consider FRAGDYLV, for which the antigen binding call is on record as “binds”. The value for VRAGDYLV was “no binding”; that for SAREGDWV was “no binding”. The value for SAARDAVA was “no binding”; that for FAGGGDVY was “no binding”. With VRTEDDVF the entry was “no binding”; with FRGGASSD, “binds”; with FRGRGFSV, “no binding”.

As to FKGTDSSD, the antigen binding call is reported as “no binding”.
